MITF primary: inhibitors of human MITF; inhibition, % at 2.6 µM; 650,000 compounds, 0.91% hits; AlphaScreen MITF homodimerization, bead proximity signal; O75030; in the data active = inhibition above about 50%;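 note: 0% = vehicle wells with protein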
TEAD-YAP block: TEAD-YAP interaction inhibition; HEK-TIYL cells, TEAD-Gal4/YAP UAS-luciferase luminescence; inhibition, % at 9.12 µM; 640,000 compounds, 1.4% hits; AID 1259422; in the data active = inhibition above about 32%;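 note: 0% = median of test compound wells and 100% = reference inhibitor wells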
GPR151 ag: activates the human receptor GPR151 | PathHunter beta-arrestin GPR151 cells, luminescence | activation, % at 11.2 µM | Q8TDV0 | 650,000 compounds, 1% hits; in the data active = activation above about 4.9%;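 note: 0% = median of compound wells and 100% = cells with positive control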
FBW7 act: activators of human E3 ligase FBW7; AlphaScreen FBW7–phospho-cyclin E peptide binding, activator screen; normalized activity (activation), % at 26.1 µM; 650,000 compounds, 0.13% hits; AID 1259310; in the data active = normalized activity above about 1.9%;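 note: purified mutant Fbw7 with reduced substrate affinity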
Target sequence (Q969H0 whole entry, looked up): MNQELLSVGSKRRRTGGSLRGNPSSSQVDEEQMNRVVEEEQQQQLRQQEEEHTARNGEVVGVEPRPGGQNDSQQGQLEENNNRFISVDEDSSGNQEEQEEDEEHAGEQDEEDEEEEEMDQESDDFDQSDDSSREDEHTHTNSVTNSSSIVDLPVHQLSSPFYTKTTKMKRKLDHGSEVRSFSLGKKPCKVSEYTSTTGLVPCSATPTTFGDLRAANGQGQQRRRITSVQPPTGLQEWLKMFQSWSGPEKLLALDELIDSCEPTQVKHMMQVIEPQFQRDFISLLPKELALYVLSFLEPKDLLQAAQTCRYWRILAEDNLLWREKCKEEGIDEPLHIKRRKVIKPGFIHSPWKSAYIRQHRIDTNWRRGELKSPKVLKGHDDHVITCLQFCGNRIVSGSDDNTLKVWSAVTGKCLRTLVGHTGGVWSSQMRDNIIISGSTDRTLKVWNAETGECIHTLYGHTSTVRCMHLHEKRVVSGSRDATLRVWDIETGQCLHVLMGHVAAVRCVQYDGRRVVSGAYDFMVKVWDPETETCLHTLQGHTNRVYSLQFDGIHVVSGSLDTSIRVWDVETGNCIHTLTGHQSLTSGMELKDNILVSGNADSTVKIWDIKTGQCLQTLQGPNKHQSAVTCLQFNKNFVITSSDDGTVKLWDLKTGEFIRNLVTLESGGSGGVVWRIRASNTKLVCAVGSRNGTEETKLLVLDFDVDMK
* hit, by the source's call. Only some compounds are listed: those with a hit (about 3.4% of all), similar ones and a draw of the others.

SMILES	MITF primary	TEAD-YAP block	GPR151 ag	FBW7 act
c1ccc(-c2cc(NCc3ccncc3)nc(-c3ccccn3)n2)cc1	19	37*	0	-1
CS(=O)(=O)N(CC(=O)Nc1ccccc1Br)c1cccc2ccccc12	1	-9	0	0
Cc1cc(C)cc(OCC(=O)Nc2ccc(F)c([N+](=O)[O-])c2)c1	3	37*	4	0
COc1cc(NC(=O)c2cccnc2)c2ncccc2c1	1	79*	0	0
C#CCOc1cc(Br)c(/C=C2/NC(=O)NC2=O)cc1OCC	-6	32*	0	0
CC(NC(=O)c1ccccc1F)C1CCCO1 (stereo unspecified)	-3	-5	0	0
COc1c(O)ccc(/C=N/NC(=O)COc2ccccc2C)c1[N+](=O)[O-]	-5	-8	3	0
COc1ccc2cc(-c3csc(NC(C)=O)n3)c(=O)oc2c1	2	-14	0	0
CN(C)c1cccc(Nc2ccnc3c(-c4cccc(O)c4)cnn23)c1	1	65*	0	0
Nc1ccc(O)c(-c2nc3cc(Cl)ccc3o2)c1	4	-43	-2	0
CCOC(=O)c1c(N)sc(C(=O)OC)c1CC(=O)OC	0	7	2	0
COCCOC(=O)c1[nH]c2c(c1C)C(=O)CC(c1cc(OC)ccc1OC)C2 (stereo unspecified)	-2	44*	1	0
O=c1cc2oc3cc(O)c(O)cc3c(-c3ccccn3)c-2cc1O	86*	5	-1	-2
O=C1CCCN1CCCNc1nc(-c2ccc(N3CCOCC3)nc2)nc2c1ncn2-c1ccsc1	-10	48*	-2	0
COc1ccc(CCNc2cc(N3CCN(S(=O)(=O)c4ccc(OC)c(OC)c4)CC3)ccc2[N+](=O)[O-])cc1OC	2	-6	0	0
COc1ccc(/C=C/c2cccc[n+]2C)c(OC)c1	25	15	0	0
Cc1ccc(Nc2ccc3nonc3c2[N+](=O)[O-])c(C)c1	16	-7	2	2.5*
CCN(CC)C(=O)COc1cc2oc(=O)c3c(c2cc1Cl)CCC3	-3	3	-1	0
Cc1ccc(N(CCC#N)C(=O)CCl)cc1	10	77*	4	0
Cc1ccc(N2C(=O)CSC2c2cccc([N+](=O)[O-])c2)cc1F (stereo unspecified)	0	34*	-1	0
O=c1c(Cl)c(Cl)cnn1-c1ccccc1	-4	93*	0	0
CC(=O)N1c2ccccc2NC2=C(C(=O)CCC2)C1c1cccc(Br)c1 (stereo unspecified)	-11	37*	-1	0
Cc1cc2[nH]c(=O)c(CCO)c(C)n2n1	11	-4	0	0
O=C(Nc1ccc(Br)cn1)c1cc(-n2cnnc2)ccc1Cl	6	-8	1	0
Cc1cccc(/C=N/NC(=O)C(O)(c2ccccc2)c2ccccc2)c1O	-1	-2	3	0
SMILES	MITF primary	TEAD-YAP block	GPR151 ag	FBW7 act
O=C(Cn1nnc2ccccc21)NC(c1ccccc1)c1ccccc1	-3	-26	-1	0
Cc1ccc(NC(=O)C(C)N2C(=O)c3ccccc3C2=O)c([N+](=O)[O-])c1 (stereo unspecified)	-4	-2	-1	0
O=C1NC(=Nc2ccc(O)cc2)S/C1=C\c1ccccc1F	-13	43*	1	0
Cc1ccc(-c2n[nH]c(C3CCN(C(=O)N4CCOCC4)CC3)n2)cc1	3	3	1	0
COc1ccc(Br)cc1CN(C)CCc1ccccn1	47	13	0	0
N#C/C(=C\c1ccc(/C=C(\C#N)c2nn(CCO)c(N)c2C#N)cc1)c1nn(CCO)c(N)c1C#N	15	-1	1	0
COC(=O)C1(C)NC(c2ccc(O)c(OC)c2)C2C(=O)N(C)C(=O)C21 (stereo unspecified)	6	-5	-1	0
CC(C)n1cnc2c(NC3CC3)nc(-c3ccc(C(=O)NC4CC4)cc3)nc21	18	33*	-1	0
Cc1ccccc1C1C2=C(CCCC2=O)Nc2c1c(=O)[nH]c(=O)n2-c1ccccc1 (stereo unspecified)	-7	-6	0	0
COc1cc(/C=N\NC(=O)COc2cc(C)ccc2C(C)C)cc(OC)c1O	11	36*	-1	0
O=C(O)C1Nc2c(O)cc(Cl)c([N+](=O)[O-])c2C2C=CCC12 (stereo unspecified)	108*	-6	-1	0
O=C(NCCN1CCOCC1)c1ccnc(Nc2ccc(N3CCOCC3)cc2)c1	9	-12	-1	1
O=[N+]([O-])c1ccccc1CN1CCCCCC1	39	6	1	0
Cc1ccc(S(=O)(=O)NCC(=O)OCC(=O)c2ccc(C)c(C)c2)cc1	4	6	-1	0
NC(=O)c1cc2ccccc2o/c1=N\NC(=O)c1ccccc1Nc1ccccc1	17	9	-1	1
Cc1ccc(C(=O)Nc2nnc(SCC(=O)NCC3CCCO3)s2)cc1 (stereo unspecified)	-1	42*	0	0
Cc1ccc(S(=O)(=O)Oc2ccccc2/C=N/NC(N)=S)cc1	-7	61*	3	0
Cc1cc(NC(=O)CCc2ccc(C)o2)no1	5	5	0	0
COc1ccc(CC(=O)N2CCN(c3cccc(C)c3C)CC2)cc1	18	16	1	0
c1cncc(CNc2nc(NCc3nc4ccccc4[nH]3)c3ncn(-c4ccsc4)c3n2)c1	-8	86*	1	0
CC(C)n1c(/C=N/Nc2nc3ccccc3[nH]2)nc2ccccc21	11	37*	0	0
Cc1ccc2nc(-c3ccc(F)cc3)cn2c1	-16	93*	-10	0
CCn1c(CSCc2ccccc2F)nnc1SCC(=O)Nc1ccccc1OC	-9	7	0	0
CC(=O)N1c2ccccc2NC2=C(C(=O)CCC2)C1c1cccs1 (stereo unspecified)	-3	49*	1	0
Cc1ccc(/C=C(\CC(=O)O)c2nc3ccccc3s2)o1	3	15	2	0
c1ccc(-n2ncc3c(N4CCCc5ccccc54)ncnc32)cc1	-11	-4	-1	1
CCN1C(=O)/C(=N\N2C(=O)CSC2=S)c2ccccc21	16	4	0	0
NC(=O)c1ccsc1NC(=O)CSc1nnc(-c2ccccc2)n1-c1ccccc1	2	45*	0	0

Compound activity: PubChem BioAssay, The Scripps Research Institute Molecular Screening Center
